# Results: the supplement of paper PMC12282887
# ± gives the standard deviation of the averaged measurements.
# Experiments:
# Experiment in all cases: promoter activity interaction Z-score (Lux/OD deviation from empty-vector control); higher = stronger promoter induction by the compound
# [1] = system: E. coli BW25113 acrABp lux reporter
# Summary of the method: (§1)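 At 37°C, E. coli BW25113 reporter cultures in 40 µl LB Lennox in 384-well plates were read for OD600 and luminescence every 30 min for 12 h. Windows were 0–8 h for wild type and 1–9 h for deletion strains, and wells under 10% of the median growth value were removed. The score is the Z-transformed residual of growth-normalised luminescence against a control fit.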
# [2] = system: E. coli BW25113 micFp lux reporter
# Summary of the method: as §1
# [3] = system: E. coli BW25113 ompFp lux reporter
# Summary of the method: as §1
# [4] = system: E. coli BW25113 robp lux reporter
# Summary of the method: as §1
# [5] = system: E. coli BW25113 soxSp lux reporter
# Summary of the method: as §1
# [6] = system: E. coli BW25113 tolCp lux reporter
# Summary of the method: as §1
# [7] = 17.8 µg/ml, genetic background: wild type
# [8] = 17.8 µg/ml, genetic background: ΔmarA
# [9] = 17.8 µg/ml, genetic background: Δrob
# [10] = 17.8 µg/ml, genetic background: ΔsoxS
# [11] = 35.7 µg/ml, genetic background: wild type
# [12] = 35.7 µg/ml, genetic background: ΔmarA
# [13] = 35.7 µg/ml, genetic background: Δrob
# [14] = 35.7 µg/ml, genetic background: ΔsoxS
# [15] = 71.3 µg/ml, genetic background: wild type
# [16] = 71.3 µg/ml, genetic background: ΔmarA
# [17] = 71.3 µg/ml, genetic background: Δrob
# [18] = 71.3 µg/ml, genetic background: ΔsoxS
# [19] = 142.7 µg/ml, genetic background: wild type
# [20] = 142.7 µg/ml, genetic background: ΔmarA
# [21] = 142.7 µg/ml, genetic background: Δrob
# [22] = 142.7 µg/ml, genetic background: ΔsoxS
smiles,measurement,setting,value
O=C(/C=C/C=C/c1ccc2c(c1)OCO2)N1CCCCC1 [Piperine],promoter activity interaction Z-score,[1]; [7],0.246 ± 0.24
same,promoter activity interaction Z-score,[1]; [8],2.16 ± 0.78
same,promoter activity interaction Z-score,[1]; [9],-0.45 ± 0.37
same,promoter activity interaction Z-score,[1]; [10],-0.228 ± 0.025
same,promoter activity interaction Z-score,[1]; [11],-0.267 ± 0.27
same,promoter activity interaction Z-score,[1]; [12],-0.218 ± 0.58
same,promoter activity interaction Z-score,[1]; [13],-0.35 ± 0.11
same,promoter activity interaction Z-score,[1]; [14],-0.339 ± 0.26
same,promoter activity interaction Z-score,[1]; [15],0.114 ± 0.35
same,promoter activity interaction Z-score,[1]; [16],1.19 ± 0.28
same,promoter activity interaction Z-score,[1]; [17],-0.349 ± 0.35
same,promoter activity interaction Z-score,[1]; [18],-0.246 ± 0.6
same,promoter activity interaction Z-score,[1]; [19],-0.023 ± 0.22
same,promoter activity interaction Z-score,[1]; [20],0.484 ± 0.7
same,promoter activity interaction Z-score,[1]; [21],-0.275 ± 0.24
same,promoter activity interaction Z-score,[1]; [22],0.0345 ± 0.17
same,promoter activity interaction Z-score,[2]; [7],0.0366 ± 0.31
same,promoter activity interaction Z-score,[2]; [8],-0.191 ± 0.14
same,promoter activity interaction Z-score,[2]; [9],0.0158 ± 0.19
same,promoter activity interaction Z-score,[2]; [10],-0.381 ± 0.062
same,promoter activity interaction Z-score,[2]; [11],-0.332 ± 0.016
same,promoter activity interaction Z-score,[2]; [12],-0.0943 ± 0.12
same,promoter activity interaction Z-score,[2]; [13],0.0827 ± 0.3
same,promoter activity interaction Z-score,[2]; [14],-0.204 ± 0.038
same,promoter activity interaction Z-score,[2]; [15],0.0474 ± 0.091
same,promoter activity interaction Z-score,[2]; [16],-0.151 ± 0.15
same,promoter activity interaction Z-score,[2]; [17],-0.00444 ± 0.34
same,promoter activity interaction Z-score,[2]; [18],-0.417 ± 0.16
same,promoter activity interaction Z-score,[2]; [19],0.0188 ± 0.37
same,promoter activity interaction Z-score,[2]; [20],0.0457 ± 0.14
same,promoter activity interaction Z-score,[2]; [21],-0.043 ± 0.02
same,promoter activity interaction Z-score,[2]; [22],-0.135 ± 0.14
same,promoter activity interaction Z-score,[3]; [7],-0.0829 ± 0.54
same,promoter activity interaction Z-score,[3]; [8],-1.35 ± 0.34
same,promoter activity interaction Z-score,[3]; [9],-0.822 ± 0.25
same,promoter activity interaction Z-score,[3]; [10],-0.433 ± 0.063
same,promoter activity interaction Z-score,[3]; [11],-0.415 ± 0.064
same,promoter activity interaction Z-score,[3]; [12],-1.08 ± 0.24
same,promoter activity interaction Z-score,[3]; [13],-0.634 ± 0.12
same,promoter activity interaction Z-score,[3]; [14],-0.567 ± 0.14
same,promoter activity interaction Z-score,[3]; [15],-0.476 ± 0.17
same,promoter activity interaction Z-score,[3]; [16],-1.71 ± 0.16
same,promoter activity interaction Z-score,[3]; [17],-0.778 ± 0.1
same,promoter activity interaction Z-score,[3]; [18],-1.09 ± 0.28
same,promoter activity interaction Z-score,[3]; [19],-0.342 ± 0.011
same,promoter activity interaction Z-score,[3]; [20],-0.966 ± 0.094
same,promoter activity interaction Z-score,[3]; [21],-0.486 ± 0.29
same,promoter activity interaction Z-score,[3]; [22],-0.548 ± 0.51
same,promoter activity interaction Z-score,[4]; [7],0.172 ± 0.75
same,promoter activity interaction Z-score,[4]; [8],-0.36 ± 0.095
same,promoter activity interaction Z-score,[4]; [9],0.172 ± 1.4
same,promoter activity interaction Z-score,[4]; [10],-0.316 ± 0.4
same,promoter activity interaction Z-score,[4]; [11],0.097 ± 0.42
same,promoter activity interaction Z-score,[4]; [12],-1.12 ± 0.12
same,promoter activity interaction Z-score,[4]; [13],-0.276 ± 0.084
same,promoter activity interaction Z-score,[4]; [14],-0.113 ± 0.51
same,promoter activity interaction Z-score,[4]; [15],-0.241 ± 0.27
same,promoter activity interaction Z-score,[4]; [16],-0.584 ± 0.63
same,promoter activity interaction Z-score,[4]; [17],0.349 ± 1.6
same,promoter activity interaction Z-score,[4]; [18],-0.312 ± 0.18
same,promoter activity interaction Z-score,[4]; [19],1.83 ± 1.8
same,promoter activity interaction Z-score,[4]; [20],0.000795 ± 0.15
same,promoter activity interaction Z-score,[4]; [21],0.186 ± 0.23
same,promoter activity interaction Z-score,[4]; [22],0.201 ± 0.43
same,promoter activity interaction Z-score,[5]; [7],0.109 ± 0.15
same,promoter activity interaction Z-score,[5]; [8],-0.193 ± 0.12
same,promoter activity interaction Z-score,[5]; [9],0.0591 ± 0.33
same,promoter activity interaction Z-score,[5]; [10],-0.222 ± 0.045
same,promoter activity interaction Z-score,[5]; [11],-0.168 ± 0.034
same,promoter activity interaction Z-score,[5]; [12],-0.0932 ± 0.073
same,promoter activity interaction Z-score,[5]; [13],0.0518 ± 0.4
same,promoter activity interaction Z-score,[5]; [14],-0.0694 ± 0.036
same,promoter activity interaction Z-score,[5]; [15],0.0967 ± 0.17
same,promoter activity interaction Z-score,[5]; [16],-0.245 ± 0.091
same,promoter activity interaction Z-score,[5]; [17],0.0476 ± 0.29
same,promoter activity interaction Z-score,[5]; [18],-0.421 ± 0.13
same,promoter activity interaction Z-score,[5]; [19],-0.0465 ± 0.24
same,promoter activity interaction Z-score,[5]; [20],-0.324 ± 0.079
same,promoter activity interaction Z-score,[5]; [21],-0.0385 ± 0.2
same,promoter activity interaction Z-score,[5]; [22],-0.403 ± 0.12
same,promoter activity interaction Z-score,[6]; [7],0.553 ± 0.54
same,promoter activity interaction Z-score,[6]; [8],0.188 ± 1.3
same,promoter activity interaction Z-score,[6]; [9],0.472 ± 2.8
same,promoter activity interaction Z-score,[6]; [10],-0.947 ± 0.95
same,promoter activity interaction Z-score,[6]; [11],0.236 ± 0.38
same,promoter activity interaction Z-score,[6]; [12],-0.452 ± 0.27
same,promoter activity interaction Z-score,[6]; [13],-0.598 ± 1.4
same,promoter activity interaction Z-score,[6]; [14],-0.521 ± 0.018
same,promoter activity interaction Z-score,[6]; [15],0.515 ± 0.49
same,promoter activity interaction Z-score,[6]; [16],-0.357 ± 0.42
same,promoter activity interaction Z-score,[6]; [17],-0.0523 ± 0.77
same,promoter activity interaction Z-score,[6]; [18],0.108 ± 1.1
same,promoter activity interaction Z-score,[6]; [19],0.274 ± 0.22
same,promoter activity interaction Z-score,[6]; [20],0.331 ± 2.3
same,promoter activity interaction Z-score,[6]; [21],-0.437 ± 0.62
same,promoter activity interaction Z-score,[6]; [22],-0.524 ± 0.86
